The results in this text go back to PubChem BioAssay.

The nature of assay [1]: compounds altering circadian rhythm period length – cell-based, LOPAC library, luminescence reporter (AID 2774).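 Further: values are relative to mean of DMSO wells on each plate.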 The conditions noted are these: circadian reporter cells, at 7 µM, actives lie on both sides.
In assay [2] the test system is Hepatitis C virus NS3 helicase. As to the kind of experiment: blockers of NS3h binding to ssDNA – biochemical, fluorescence polarization, LOPAC1280 library, primary screen (AID 687035; in the data active means inhibition above about 37%). Particulars: Purified HCV NS3 helicase, Cy5-dT15 ssDNA binding fluorescence polarization; stronger effect = higher value; concentration not given here.
A short description of assay [3]: compounds altering Cy5-DNA-NS3h complex signal – biochemical, LOPAC1280, artefact control for HCV NS3 helicase inhibitor project (AID 687037). Particulars: Cy5-DNA-NS3h complex fluorescence interference counterscreen.
For assay [4], the system named is Aerobactin synthetase IucA (Klebsiella pneumoniae). As to the kind of experiment: inhibition of K. pneumoniae IucA enzyme – biochemical, Tocris library, absorbance (AID 1345561).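 Further: 100% = enzyme without compound and 0% = no enzyme.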 Particulars: purified IucA enzyme assay, absorbance (OD) read-out; stronger effect = lower value;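 tested at 8 µM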.
A short description of assay [5]: viability loss with induced miR-34 in A549 – imaging, A549 dox-inducible miR-34, nuclei and caspase counts, primary screen (AID 1347080;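 active means compounds whose cell count with miR-34 switched on is under 0.7 times the count with it off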). The conditions noted are these: A549 miR-34 inducible, Hoechst nuclei count, 48 h.
Assay [6] in a line: blockers of cellular phospholipid synthesis – cell-based, LOPAC library, screen 4, primary screen (AID 1347384). The conditions noted are these: animal cells, phospholipid biosynthesis inhibition screen; at 10 µM.
Assay [7] in a line: galactose survival enhancers in mitochondrial complex I cybrids – cell-based, galactose medium, ATP luminescence, primary screen (AID 1645843;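 active means z-score of at least 1.8 in each of two replicates, scored against plate mean and spread of sample wells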;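 further: positive z means more ATP and so rescue of galactose-driven cybrid death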). Particulars: complex I mutant cybrid cells, 72 h, stronger effect = higher value.
A short description of assay [8]: chitosan synthesis blockers in C. neoformans – flow cytometry, Cibacron Brilliant Red staining (AID 1347148).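 Further: compound exposure lasted three days at 37 degrees C.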 Particulars: Cryptococcus neoformans chitosan, stronger effect = lower value; at 10 µM unless noted.
Assay [9] in a line: MELAS cybrid and Rieske KO viability enhancers – cell-based, MELAS cybrids, Rieske KO mouse fibroblasts, CellTiter-Glo, primary screen (AID 1508586;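 active means mean z-score across replicates of 1.96 or higher in either the MELAS or the Rieske mutant cell line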;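 further: z relative to plate mean and SD of compound and empty wells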). Particulars: low glucose. On the technique in general: In ATP-based viability assays light output follows the ATP content of the culture.
Where [10] appears, read: stronger effect = lower value, cell number ratio, induced over uninduced.
The mark [11] stands for this setting: measured here: relative caspase fold change +Dox/-Dox.
Setting [12] is: measured here: total cells with miR-34 induction, stronger effect = lower value.
Where [13] appears, read: measured here: total cells without miR-34 induction.

Each structure is given as a SMILES string. Values joined by “and” are separate entries in the source; they are usually repeats but may differ in a detail not shown here. Identical values can stand only once. Active and inactive are the calls of the source. Unless noted, how the calls were made is not given here.

Usually inhibition stands for the relative decrease from the control value, in per cent. As a reminder, the remaining activity is the signal under treatment as a percentage of the control signal. On to `CCN(CC)CCOC(=O)c1cc(Cl)c(N)cc1OC`, for which the period change in assay [1] was -0.055 h (inactive). Moreover, in [2], the inhibition was -6% (inactive). Further, the fluorescence ratio (interference) in [3] was 1 (inactive). The remaining activity in assay [4] was 95% (inactive). Moreover, the fold change in assay [5] (setting [10]) was 0.965 (inactive) and 0.955 (inactive); in assay [5] (setting [11]), 1.47 and 1.03. Besides, the cell count in assay [5] (setting [12]) is 10500 and 9010; in [5] (setting [13]), 10800 and 9430. Moreover, the compound was classed as inactive in assay [6]. Besides, in assay [7], the z-score was 0.75 (inactive) and 0.1 (inactive).
In the case of `COC(=O)C1=C(C)NC(C)=C([N+](=O)[O-])C1c1ccccc1C(F)(F)F` (configuration not stated), the period change in [1] is 0.05 h (inactive). In addition, the inhibition in assay [2] is -5% (inactive). The fluorescence ratio (interference) in assay [3] is 0.9 (inactive). In addition, the remaining activity in [4] was 124% (inactive). Besides, the fold change is 1.01 (inactive) and 1 (inactive) and 0.845 (inactive) in [5] (setting [10]); 1.21 and 1.49 and 0.884 in assay [5] (setting [11]). In addition, the cell count in [5] (setting [12]) is 9160 and 5080 and 7400; in [5] (setting [13]) it was 9050 and 5080 and 8750. Moreover, the call in assay [6] was inactive. Besides, the z-score in assay [7] is -0.7 (inactive) and -0.625 (inactive).
Consider `NCC(O)(CS(=O)(=O)O)c1ccc(Cl)cc1` (configuration not stated), for which, in assay [1], the period change is 0.035 h (inactive). For the same compound, the inhibition in [2] is -2% (inactive). Also, the fluorescence ratio (interference) in assay [3] is 1 (inactive). Further, the remaining activity in assay [4] was 105% (inactive). The fold change is 0.977 (inactive) in assay [5] (setting [10]); 2.17 and 0.803 in [5] (setting [11]). Further, the cell count was 9480 and 8580 in assay [5] (setting [12]); 9700 and 8780 in assay [5] (setting [13]). Besides, the outcome in assay [6] was inactive. Also, in assay [7], the z-score was 0.265 (inactive) and -0.115 (inactive).
As to `CC(C)(C=O)Cc1cc(C(C)(C)C)c(O)c(C(C)(C)C)c1`, in assay [1], the period change is 0.05 h (inactive). Moreover, in assay [2], the inhibition is 0% (inactive). For the same compound, in assay [3], the fluorescence ratio (interference) was 1 (inactive). For the same compound, the remaining activity in assay [4] is 125% (inactive). Also, the fold change was 1.05 (inactive) and 0.927 (inactive) in [5] (setting [10]); 1.79 and 0.718 in assay [5] (setting [11]). The cell count was 9400 and 9850 in [5] (setting [12]); 8980 and 10600 in assay [5] (setting [13]). For the same compound, the outcome in assay [6] was inactive. Further, the z-score in assay [7] is -1.33 (inactive) and -0.18 (inactive).
With `CC(=O)NNC(=O)N1Cc2ccccc2Oc2ccc(Cl)cc21`, the period change in assay [1] is -0.025 h (inactive). In addition, in assay [2], the inhibition was -1% (inactive). Further, the fluorescence ratio (interference) in [3] was 1 (inactive). For the same compound, the remaining activity in assay [4] is 100% (inactive). Moreover, the fold change in [5] (setting [10]) is 0.965 (inactive) and 0.956 (inactive); in assay [5] (setting [11]) it was 0.954 and 0.9. In addition, the cell count in assay [5] (setting [12]) is 10200 and 8650; in [5] (setting [13]), 10600 and 9060. Further, the outcome in [6] was inactive. Besides, the z-score in assay [7] is 1.17 (inactive) and 0.635 (inactive).
For `Cc1cccc(/C=C/c2ccccc2)n1`, in assay [1], the period change is 0.01 h (inactive). The inhibition in assay [2] is 0% (inactive). Moreover, in [3], the fluorescence ratio (interference) was 1 (inactive). Besides, in [4], the remaining activity was 108% (inactive). The fold change in assay [5] (setting [10]) is 0.995 (inactive) and 0.915 (inactive); in [5] (setting [11]), 1.79 and 0.591. The cell count in [5] (setting [12]) was 9190 and 8490; in assay [5] (setting [13]) it was 9240 and 9280. Moreover, the outcome in [6] was inactive. In addition, the z-score in assay [7] is 1.12 (inactive) and 0.09 (inactive).
For the compound `Clc1ccc(N2CCN(Cc3c[nH]c4ncccc34)CC2)cc1`, the period change in assay [1] is 0.105 h (inactive). For the same compound, the inhibition in [2] was 12% (inactive). In addition, in [3], the fluorescence ratio (interference) is 1 (inactive). Further, the remaining activity in [4] is 95.2% (inactive). In addition, the fold change in assay [5] (setting [10]) is 1.07 (inactive) and 0.896 (inactive); in assay [5] (setting [11]), 0.721 and 0.794. Also, the cell count was 9090 and 6380 in assay [5] (setting [12]); 8470 and 7120 in assay [5] (setting [13]). Moreover, the result in assay [6] was inactive. Moreover, the z-score in [7] is -0.965 (inactive) and -1.05 (inactive).
Regarding `O=C(OCCN1CCOCC1)C1(c2ccccc2)CCCCC1`, the period change in [1] was -0.085 h (inactive). Also, in assay [2], the inhibition was -2% (inactive). Moreover, the fluorescence ratio (interference) in assay [3] is 1 (inactive). Also, the remaining activity in assay [4] was 124% (inactive). Moreover, the fold change in assay [5] (setting [10]) is 1.05 (inactive) and 1.02 (inactive); in assay [5] (setting [11]), 1.06 and 0.742. Further, the cell count in assay [5] (setting [12]) was 10700 and 8020; in assay [5] (setting [13]), 10200 and 7840. Further, the outcome in assay [6] was inactive. For the same compound, the z-score in assay [7] was -0.08 (inactive) and -0.97 (inactive).
Consider `CC#CCOC(=O)c1c(C)nc2sc3c(c2c1N)CCC(O)C3` (configuration not stated), for which, in assay [1], the period change is -0.09 h (inactive). Besides, the inhibition in assay [2] is -3% (inactive). Further, in [3], the fluorescence ratio (interference) was 1 (inactive). Moreover, in assay [4], the remaining activity is 102% (inactive). For the same compound, the fold change is 0.861 (inactive) and 0.824 (inactive) in assay [5] (setting [10]); 0.901 and 1 in assay [5] (setting [11]). Besides, the cell count in [5] (setting [12]) is 7740 and 5720; in assay [5] (setting [13]) it was 8990 and 6940. Besides, the compound was classed as inactive in [6]. The z-score in assay [7] is -1.22 (inactive) and -0.71 (inactive).
As for `O=c1[nH]c2cc([N+](=O)[O-])c([N+](=O)[O-])cc2[nH]c1=O`, in [1], the period change was 0.075 h (inactive). Moreover, the inhibition in assay [2] is -4% (inactive). Also, the fluorescence ratio (interference) in assay [3] is 1 (inactive). Moreover, the remaining activity in [4] was 109% (inactive). Moreover, the fold change in [5] (setting [10]) is 0.955 (inactive) and 0.937 (inactive); in assay [5] (setting [11]), 1 and 0.778. For the same compound, the cell count in [5] (setting [12]) was 9840 and 7960; in [5] (setting [13]), 10300 and 8490. Moreover, the call in assay [6] was inactive. Moreover, the z-score in assay [7] was -0.11 (inactive) and 0.22 (inactive).
Turning to `c1ccc2nc(C3=NCCN3)ccc2c1`, in assay [1], the period change was 0.1 h (inactive). Besides, in [2], the inhibition is 0% (inactive). Further, the fluorescence ratio (interference) in [3] is 1 (inactive). For the same compound, the remaining activity in [4] is 101% (inactive). Further, the fold change in assay [5] (setting [10]) is 1.03 (inactive) and 0.931 (inactive); in [5] (setting [11]), 1.73 and 0.739. Besides, the cell count in [5] (setting [12]) was 9970 and 8800; in assay [5] (setting [13]) it was 9720 and 9460. Besides, the outcome in [6] was inactive. For the same compound, in assay [7], the z-score was 0.695 (inactive) and 0.09 (inactive).
Consider `CCCn1c(=O)c(C)cn2nc(N)nc12`, for which the inhibition in assay [2] was -2% (inactive). Besides, in assay [3], the fluorescence ratio (interference) is 1 (inactive). The remaining activity in assay [4] is 123% (inactive). Moreover, the fold change in [5] (setting [10]) was 0.963 (inactive) and 0.912 (inactive); in assay [5] (setting [11]), 2.19 and 0.621. For the same compound, the cell count was 10000 and 9600 in [5] (setting [12]); 10400 and 10500 in [5] (setting [13]). In addition, the outcome in assay [6] was inactive. In assay [7], the z-score was 0.8 (inactive) and -0.21 (inactive).
With `Cc1ccc(C(=O)Cn2c3c(sc2=N)CCCC3)cc1`, in assay [4], the remaining activity was 107% (inactive). Also, the fold fluorescence in assay [8] was 5.78 [at 174.6 µM] (inactive). Besides, the z-score in assay [9] (MELAS cybrid survival, CellTiter-Glo 48 h, stronger effect = higher value) is 1.05 (inactive); in assay [9] (Rieske KO mouse fibroblast survival, CellTiter-Glo 72 h), -0.573; in assay [7], -0.225 (inactive).
With `CCCCCCC(=O)OC1CC(C)(C)NC(C)(C)C1`, the inhibition in assay [2] was -4% (inactive). Moreover, the fluorescence ratio (interference) in assay [3] is 0.9 (inactive). For the same compound, in [4], the remaining activity is 97.8% (inactive). For the same compound, the fold change in assay [5] (setting [10]) is 0.999 (inactive) and 0.934 (inactive); in [5] (setting [11]), 0.562 and 1.2. The cell count in assay [5] (setting [12]) was 9880 and 8660; in assay [5] (setting [13]), 9890 and 9270. In addition, the call in assay [6] was inactive. The z-score in [7] is 0.56 (inactive) and 0.015 (inactive).
On to `CCCCCCCCCCC(C)(C)C(=O)Nc1c(OC)cc(OC)cc1OC`, for which the inhibition in [2] was -1% (inactive). Moreover, in assay [3], the fluorescence ratio (interference) was 1 (inactive). Besides, in [4], the remaining activity is 89.7% (inactive). The fold change in assay [5] (setting [10]) is 1.03 (inactive) and 0.876 (inactive); in [5] (setting [11]), 2.03 and 1.56. Also, the cell count in assay [5] (setting [12]) is 8990 and 6930; in [5] (setting [13]), 8710 and 7910. For the same compound, the compound was classed as inactive in assay [6]. The z-score in [7] was -1.29 (inactive) and -0.7 (inactive).
